# Compounds with a hit are over-represented: about 4% of the library has one in this group of screens.
# TWEAK-Fn14 inh – blocks TWEAK-Fn14 interaction in a reporter cell assay; TWEAK-stimulated Fn14 reporter cells, luciferase luminescence, 8 h; inhibition, % at 10 µM; 2% of 360,000 active; AID 1159606; in the data active = inhibition above about 50%
# TROY signal inh – inhibitors of TROY-dependent NF-kB signaling; 0.98% of 360,000 active; Q293 LMP1-TROYcd NF-kB luciferase reporter, 4 h; inhibition, % at 10 µM;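 active = compounds whose plate-normalised and pattern-corrected inhibition of the luciferase reporter signal at the single screening dose is 50% or more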
# Peg3 promoter – reduces Peg3 promoter-driven luciferase expression in HeLa. HeLa PEG-Prom luciferase reporter, luminescence, overnight. inhibition, % at 20 µM. 1.7% of 360,000 active;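 active = inhibition of at least 50% at 20 µM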
# MITF TRPM1 inh – reduces MITF-dependent TRPM1 promoter luciferase signal; SK-MEL-5 TRPM1 promoter luciferase, 24 h; inhibition, % at 12.5 µM; AID 488899; 0.83% of 330,000 active;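 active = mean inhibition across replicates of 60% or more, whatever share of single replicates reaches that level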
# EBV LMP1 NFkB – Epstein-Barr LMP1 NF-kappaB reporter inhibition | LMP1-induced NF-kappaB luciferase reporter cells, luminescence | inhibition, % at 12.5 µM | 0.69% of 350,000 active | AID 504558; in the data active = inhibition above about 41%;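 also: 0% = neutral control wells and 100% = reference inhibitor control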
# HIF-2a block – blocks HIF-2a reporter activity. inhibition, % at 18.8 µM. 0.72% of 360,000 active. AID 624352. 786-0 RCC cells HIF-2a reporter, luciferase luminescence, overnight;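 active = inhibition of the luminescence signal of 40% or more relative to plate controls, in a single-dose primary screen at 18.75 µM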
# Mdm2 MdmX conf – confirmation of inhibitors of human Mdm2/MdmX interaction, set 2; shares compounds with HIF-2a block; SaOS-2 split-luciferase Mdm2/MdmX complementation, luminescence; inhibition, % at 8 µM; 99% of 740 active; AID 504601;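 active = mean inhibition of the luminescence signal across two replicates at or above 26 percent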
# Target sequence (O15151 whole entry, looked up): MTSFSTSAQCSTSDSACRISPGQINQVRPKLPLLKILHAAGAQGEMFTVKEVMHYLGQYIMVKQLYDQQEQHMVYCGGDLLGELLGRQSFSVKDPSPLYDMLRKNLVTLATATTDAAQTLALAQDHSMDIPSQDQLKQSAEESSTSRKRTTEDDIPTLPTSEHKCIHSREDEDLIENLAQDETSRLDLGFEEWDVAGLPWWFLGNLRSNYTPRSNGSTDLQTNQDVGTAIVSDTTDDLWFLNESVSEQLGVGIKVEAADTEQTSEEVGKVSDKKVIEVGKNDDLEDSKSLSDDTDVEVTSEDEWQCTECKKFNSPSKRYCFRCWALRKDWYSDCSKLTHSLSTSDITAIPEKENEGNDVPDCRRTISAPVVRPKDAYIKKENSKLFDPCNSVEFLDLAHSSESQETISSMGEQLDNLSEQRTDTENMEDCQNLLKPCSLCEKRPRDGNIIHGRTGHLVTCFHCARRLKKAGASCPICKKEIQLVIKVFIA
# Target sequence (Q00987 whole entry, looked up): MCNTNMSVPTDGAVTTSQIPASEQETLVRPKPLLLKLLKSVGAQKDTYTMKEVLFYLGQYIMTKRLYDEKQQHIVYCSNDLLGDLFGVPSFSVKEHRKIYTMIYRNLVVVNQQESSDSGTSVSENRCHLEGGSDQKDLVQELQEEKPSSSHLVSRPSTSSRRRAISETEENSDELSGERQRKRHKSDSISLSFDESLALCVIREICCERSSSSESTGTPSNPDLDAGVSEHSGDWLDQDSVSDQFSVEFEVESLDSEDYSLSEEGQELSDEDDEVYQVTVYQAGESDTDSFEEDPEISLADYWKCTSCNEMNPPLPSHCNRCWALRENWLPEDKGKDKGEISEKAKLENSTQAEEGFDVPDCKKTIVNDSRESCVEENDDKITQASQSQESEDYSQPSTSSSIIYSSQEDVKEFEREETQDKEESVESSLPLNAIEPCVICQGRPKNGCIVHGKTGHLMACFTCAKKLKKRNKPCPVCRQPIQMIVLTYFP
# HIF-2a inh conf – HIF-2a inhibition, single concentration confirmation; shares compounds with HIF-2a block; 786-0 RCC cells, HIF-2a luciferase reporter luminescence, overnight; inhibition, % at 18.8 µM; 56% of 1,800 active;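 active = mean inhibition across four replicates of at least 40 percent at the single tested concentration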
# HIF-1a counter – counter-screen for HIF-2a inhibitors: HIF-1a inhibition in MiaPaCa-2 cells | shares compounds with HIF-2a block | MiaPaCa-2 HIF-1a luciferase reporter, desferoxamine, overnight | inhibition, % at 18.8 µM | 72% of 1,800 active;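 active = mean inhibition of the reporter signal across four replicates at the single tested dose of 50% or more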
# Active calls of the source: *; . = no result given.
SMILES,TWEAK-Fn14 inh,TROY signal inh,Peg3 promoter,MITF TRPM1 inh,EBV LMP1 NFkB,HIF-2a block,HIF-2a inh conf,HIF-1a counter,others
COc1ccc(Cn2cc(CN3CC(N4CCN(CCN(C)C)CC4)CS3(=O)=O)nn2)cc1 (stereo not drawn),-0.9,-5.8,.,.,.,14.0,.,.,
CC1=CC(=O)C(C(C)=Nc2cccc(Cl)c2)C(=O)O1 (stereo not drawn),-0.1,8.3,-3.5,-4.0,-1.2,3.0,.,.,
O=C(OCn1ncc(Cl)c(Cl)c1=O)c1ccccc1Cl,103.9*,73.4*,101.5*,110.9*,86.5*,95.4*,98.0*,106.0*,
Cc1cccc(NS(=O)(=O)c2ccc(-c3cnc(C4CC4)o3)cc2)c1C,30.7,57.6*,31.8,40.9,8.0,41.7*,19.9,66.9*,
CCc1ccc(C(C)NC(=O)/C=C/c2ccc(Br)cc2)cc1 (stereo not drawn),0.4,-12.9,0.1,0.2,5.8,-39.1,.,.,
O=C(Nc1ccncc1)C1CCN(S(=O)(=O)c2ccc(Cl)c(C(F)(F)F)c2)CC1,-21.5,17.0,3.4,-9.3,-4.0,21.2,.,.,
Cc1nc2ccccn2c1C(=O)/C=C/c1ccc(F)cc1,40.7,7.4,-136.6,14.1,2.5,-123.2,.,.,
CCn1c2ccccc2c2cc(NC(=O)CSc3nnc(-c4ccc(OC)cc4)n3N)ccc21,-13.9,7.9,34.0,49.6,7.7,40.9*,2.8,31.2,
COc1cc(OC)nc(Nc2nc(C(N)Cc3ccc(C(F)(F)F)cc3)cs2)n1 (stereo not drawn),-28.1,-4.7,115.0*,.,.,70.4*,-2.1,104.7*,
CCCCC(=O)NC(c1ccc(Cl)cc1Cl)c1ccc2cccnc2c1O (stereo not drawn),-19.6,-18.3,54.1*,44.5,68.7*,-46.2,.,.,Mdm2 MdmX conf=84.7*
Cc1ccc(NC(=O)CN(C)C(=O)Cn2ncc(Cl)c(Cl)c2=O)cc1,95.7*,31.3,102.4*,90.5*,88.1*,96.6*,100.0*,105.8*,
COc1ccccc1N(CCC#N)C(=S)Nc1ccc(S(=O)(=O)N2CCOCC2)cc1,1.2,17.8,3.5,-4.3,-3.2,6.3,.,.,
Cc1ccccc1CS(=O)(=O)c1nnc([C@H](CC(C)C)NC(=O)OC(C)(C)C)o1,21.8,31.8,95.5*,83.6*,4.0,69.0*,14.1,-5.0,
CN1C(=O)N(CC(=O)N2CCN(c3ccccc3F)CC2)C(=O)C12CCCCC2,-0.2,9.1,7.0,1.1,-1.2,-0.9,.,.,
CC(C)(C)c1ccc(Oc2ccc(NC(=O)c3ccco3)cn2)cc1,78.2*,12.2,6.5,12.7,-98.8,75.2*,25.7,40.2,
N=c1c2c(-c3ccccc3)c(-c3ccccc3)n(Cc3ccco3)c2ncn1CCCn1ccnc1,-5.3,-1.1,66.0*,88.2*,-51.1,69.4*,16.3,74.4*,
COc1ccc(NC(=O)CN(C)C(=O)c2ccccc2Sc2ncnc3sc(C)c(C)c23)cc1,3.1,9.3,27.8,3.8,-4.7,18.4,.,.,
CC(C)Cn1cnc2c(c(-c3ccccc3)c(-c3ccccc3)n2Cc2ccco2)c1=N,-38.6,-12.6,104.3*,16.7,7.1,58.1*,15.5,102.2*,
COc1ccc(C(CNC(=O)C(CCSC)NC(=O)c2ccccc2Cl)N2CCCC2)cc1 (stereo not drawn),2.1,-25.1,-5.2,2.1,1.2,6.0,.,.,
C[C@H](CO)N1C[C@H](C)[C@@H](CN(C)Cc2ccncc2)Oc2c(NS(=O)(=O)c3cn(C)cn3)cccc2C1=O,7.7,-4.5,-13.3,-6.0,-7.2,5.4,.,.,
CC1=CC(C)(C)Nc2ccc(OC(=O)c3cccnc3)cc21,29.2,22.5,56.5*,-2.3,-14.6,75.0*,86.5*,94.1*,
COc1ccc2cc3c(N)nn(C(=O)c4ccccc4[N+](=O)[O-])c3nc2c1,81.9*,28.8,4.2,11.9,63.0*,32.1,.,.,Mdm2 MdmX conf=92.7*
Cc1cccc(-c2ccc3[nH]c4c(c3c2)CCN2C[C@@H]([C@H](C)OC(=O)Nc3ccccc3C)[C@@H](N(C)C(=O)Nc3ccccc3C)C[C@@H]42)c1,88.3*,20.2,40.0,.,-11.2,56.2*,1.2,83.2*,
Cc1ccc([C@H]2N[C@]3(CCCN(Cc4ccc(Cl)cc4)C3=O)[C@H]3C(=O)N(Cc4ccccc4)C(=O)[C@@H]23)cc1,5.9,0.8,23.0,.,-13.9,6.9,.,.,
Cc1nnc(SCCC(=O)Nc2ccccc2Cl)o1,1.2,0.8,-12.6,-0.7,10.4,1.7,.,.,
SMILES,TWEAK-Fn14 inh,TROY signal inh,Peg3 promoter,MITF TRPM1 inh,EBV LMP1 NFkB,HIF-2a block,HIF-2a inh conf,HIF-1a counter,others
COc1ccc(CCN(C)C2CCCN(S(=O)(=O)c3ccccc3F)C2)cc1OC (stereo not drawn),2.6,-8.2,11.1,5.0,7.4,10.2,.,.,
COc1ccc2nc(C)cc(Nc3ccc(C)cc3)c2c1,-24.1,-8.6,23.8,12.9,0.7,10.2,.,.,
CCc1c(C)nc2cc(-c3ccccc3)[nH]n2c1=O,4.5,-56.7,-269.8,-25.5,-18.2,-247.5,.,.,
CC1=CC(C)(C)Nc2ccc(OC(=O)CN3C(=O)CCC3=O)cc21,44.0,-8.9,44.5,-1.4,-13.5,74.2*,88.3*,89.6*,
COc1cc(C(=O)NCC(=O)Nc2c(C)cccc2C)ccc1OCc1ccccc1,-5.0,-27.5,-30.8,-11.1,-3.7,-19.2,.,.,
COc1ccc(/C=C2\SC(=O)N(CCCC(=O)Nc3ccc(C(=O)O)cc3)C2=O)cc1,83.2*,72.8*,43.7,.,49.9*,84.5*,97.0*,90.6*,
COc1ccc(C(=O)/C=C/C(=O)N(CC(=O)NC2CCCCC2)Cc2ccc(F)cc2)c(O)c1,84.9*,89.5*,102.0*,99.1*,25.1,63.8*,58.4*,105.1*,
CCCCCCCCCCCCCCCCn1cc[n+](CC(C)=O)c1,-16.4,29.8,96.1*,38.8,14.7,56.2*,64.0*,105.8*,
Cc1cccc2sc(NNC(=O)c3ccc(S(=O)(=O)N4CC(C)CC(C)C4)cc3)nc12 (stereo not drawn),63.8*,51.0*,99.5*,77.7*,37.6,48.3*,-3.8,100.4*,Mdm2 MdmX conf=90.5*
CC(C)Cn1c(N)c(C(=O)COC(=O)c2cc(F)cc(F)c2)c(=O)n(C)c1=O,-31.6,30.7,5.0,-6.7,32.0,22.8,.,.,
COc1ccc(Cn2c(SCc3ccccc3C)nc3cc(OC)c(OC)cc3c2=N)cc1,-4.8,10.0,102.0*,84.3*,-17.5,96.2*,12.1,106.6*,
COC(=O)c1[nH]c2ccc(Br)cc2c1NC(=O)CN1CCN(C2CCCCC2)CC1,-11.9,-0.1,103.8*,86.0*,-5.2,68.0*,9.1,103.6*,Mdm2 MdmX conf=103.2*
COc1ccc(CC(N)c2csc(NC(=O)c3ccc(OC)cc3)n2)cc1 (stereo not drawn),11.6,13.2,16.4,.,.,-6.3,.,.,
CS(=O)(=O)c1ccc(S(=O)CC(=O)OCc2ccccc2)c([N+](=O)[O-])c1 (stereo not drawn),89.6*,56.5*,109.8*,82.6*,49.0*,91.0*,52.5*,105.8*,
CC(NC(=O)CCc1nnc(-c2ccc(-c3ccccc3)cc2)o1)c1nccs1 (stereo not drawn),-0.5,-34.3,-72.7,34.5,10.0,40.1*,51.2*,37.1,
